{
  "source": "the supplement of paper PMC11001985",
  "note": "Values without a mark were called inactive.",
  "data": [
    {"compound": "C#CCNC(=O)CCSSCCC(=O)NCCc1ccc(C=O)c(C=O)c1", "assay": "lysine labeling ratio R10:1 (500 µM / 50 µM probe), SILAC-ABPP in living cells; higher = lower intrinsic lysine reactivity toward the probe, active = 2 or less", "conditions": "HeLa; probe concentrations 500 vs 50 µM", "method": "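Living HeLa cells (SILAC light/heavy) in PBS at room temperature were labeled with 50 µM versus 500 µM of the lysine-reactive, reductant-cleavable probe OPA-S-S-alkyne (SILAC labeling time not stated). Probe-modified peptides were CuAAC-biotinylated, captured on neutravidin and eluted with DTT/IAA, then quantified by LC-MS/MS. R = median peptide ratio per lysine (500/50 µM), combined over 3 forward and 3 reverse SILAC replicates. Ratios are capped at 20; R < 2 = hyper-reactive.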", "values": [
      {"target": "GPI (lysine site: K12) (UniProt P06744)", "lysine labeling ratio R10:1": "0.867 (active)"},
      {"target": "HSPA5 (lysine site: K96) (UniProt P11021)", "lysine labeling ratio R10:1": "1.44 (active)"},
      {"target": "UniProt Q15149 (lysine site: K2154)", "sequence (Q15149 whole entry)": "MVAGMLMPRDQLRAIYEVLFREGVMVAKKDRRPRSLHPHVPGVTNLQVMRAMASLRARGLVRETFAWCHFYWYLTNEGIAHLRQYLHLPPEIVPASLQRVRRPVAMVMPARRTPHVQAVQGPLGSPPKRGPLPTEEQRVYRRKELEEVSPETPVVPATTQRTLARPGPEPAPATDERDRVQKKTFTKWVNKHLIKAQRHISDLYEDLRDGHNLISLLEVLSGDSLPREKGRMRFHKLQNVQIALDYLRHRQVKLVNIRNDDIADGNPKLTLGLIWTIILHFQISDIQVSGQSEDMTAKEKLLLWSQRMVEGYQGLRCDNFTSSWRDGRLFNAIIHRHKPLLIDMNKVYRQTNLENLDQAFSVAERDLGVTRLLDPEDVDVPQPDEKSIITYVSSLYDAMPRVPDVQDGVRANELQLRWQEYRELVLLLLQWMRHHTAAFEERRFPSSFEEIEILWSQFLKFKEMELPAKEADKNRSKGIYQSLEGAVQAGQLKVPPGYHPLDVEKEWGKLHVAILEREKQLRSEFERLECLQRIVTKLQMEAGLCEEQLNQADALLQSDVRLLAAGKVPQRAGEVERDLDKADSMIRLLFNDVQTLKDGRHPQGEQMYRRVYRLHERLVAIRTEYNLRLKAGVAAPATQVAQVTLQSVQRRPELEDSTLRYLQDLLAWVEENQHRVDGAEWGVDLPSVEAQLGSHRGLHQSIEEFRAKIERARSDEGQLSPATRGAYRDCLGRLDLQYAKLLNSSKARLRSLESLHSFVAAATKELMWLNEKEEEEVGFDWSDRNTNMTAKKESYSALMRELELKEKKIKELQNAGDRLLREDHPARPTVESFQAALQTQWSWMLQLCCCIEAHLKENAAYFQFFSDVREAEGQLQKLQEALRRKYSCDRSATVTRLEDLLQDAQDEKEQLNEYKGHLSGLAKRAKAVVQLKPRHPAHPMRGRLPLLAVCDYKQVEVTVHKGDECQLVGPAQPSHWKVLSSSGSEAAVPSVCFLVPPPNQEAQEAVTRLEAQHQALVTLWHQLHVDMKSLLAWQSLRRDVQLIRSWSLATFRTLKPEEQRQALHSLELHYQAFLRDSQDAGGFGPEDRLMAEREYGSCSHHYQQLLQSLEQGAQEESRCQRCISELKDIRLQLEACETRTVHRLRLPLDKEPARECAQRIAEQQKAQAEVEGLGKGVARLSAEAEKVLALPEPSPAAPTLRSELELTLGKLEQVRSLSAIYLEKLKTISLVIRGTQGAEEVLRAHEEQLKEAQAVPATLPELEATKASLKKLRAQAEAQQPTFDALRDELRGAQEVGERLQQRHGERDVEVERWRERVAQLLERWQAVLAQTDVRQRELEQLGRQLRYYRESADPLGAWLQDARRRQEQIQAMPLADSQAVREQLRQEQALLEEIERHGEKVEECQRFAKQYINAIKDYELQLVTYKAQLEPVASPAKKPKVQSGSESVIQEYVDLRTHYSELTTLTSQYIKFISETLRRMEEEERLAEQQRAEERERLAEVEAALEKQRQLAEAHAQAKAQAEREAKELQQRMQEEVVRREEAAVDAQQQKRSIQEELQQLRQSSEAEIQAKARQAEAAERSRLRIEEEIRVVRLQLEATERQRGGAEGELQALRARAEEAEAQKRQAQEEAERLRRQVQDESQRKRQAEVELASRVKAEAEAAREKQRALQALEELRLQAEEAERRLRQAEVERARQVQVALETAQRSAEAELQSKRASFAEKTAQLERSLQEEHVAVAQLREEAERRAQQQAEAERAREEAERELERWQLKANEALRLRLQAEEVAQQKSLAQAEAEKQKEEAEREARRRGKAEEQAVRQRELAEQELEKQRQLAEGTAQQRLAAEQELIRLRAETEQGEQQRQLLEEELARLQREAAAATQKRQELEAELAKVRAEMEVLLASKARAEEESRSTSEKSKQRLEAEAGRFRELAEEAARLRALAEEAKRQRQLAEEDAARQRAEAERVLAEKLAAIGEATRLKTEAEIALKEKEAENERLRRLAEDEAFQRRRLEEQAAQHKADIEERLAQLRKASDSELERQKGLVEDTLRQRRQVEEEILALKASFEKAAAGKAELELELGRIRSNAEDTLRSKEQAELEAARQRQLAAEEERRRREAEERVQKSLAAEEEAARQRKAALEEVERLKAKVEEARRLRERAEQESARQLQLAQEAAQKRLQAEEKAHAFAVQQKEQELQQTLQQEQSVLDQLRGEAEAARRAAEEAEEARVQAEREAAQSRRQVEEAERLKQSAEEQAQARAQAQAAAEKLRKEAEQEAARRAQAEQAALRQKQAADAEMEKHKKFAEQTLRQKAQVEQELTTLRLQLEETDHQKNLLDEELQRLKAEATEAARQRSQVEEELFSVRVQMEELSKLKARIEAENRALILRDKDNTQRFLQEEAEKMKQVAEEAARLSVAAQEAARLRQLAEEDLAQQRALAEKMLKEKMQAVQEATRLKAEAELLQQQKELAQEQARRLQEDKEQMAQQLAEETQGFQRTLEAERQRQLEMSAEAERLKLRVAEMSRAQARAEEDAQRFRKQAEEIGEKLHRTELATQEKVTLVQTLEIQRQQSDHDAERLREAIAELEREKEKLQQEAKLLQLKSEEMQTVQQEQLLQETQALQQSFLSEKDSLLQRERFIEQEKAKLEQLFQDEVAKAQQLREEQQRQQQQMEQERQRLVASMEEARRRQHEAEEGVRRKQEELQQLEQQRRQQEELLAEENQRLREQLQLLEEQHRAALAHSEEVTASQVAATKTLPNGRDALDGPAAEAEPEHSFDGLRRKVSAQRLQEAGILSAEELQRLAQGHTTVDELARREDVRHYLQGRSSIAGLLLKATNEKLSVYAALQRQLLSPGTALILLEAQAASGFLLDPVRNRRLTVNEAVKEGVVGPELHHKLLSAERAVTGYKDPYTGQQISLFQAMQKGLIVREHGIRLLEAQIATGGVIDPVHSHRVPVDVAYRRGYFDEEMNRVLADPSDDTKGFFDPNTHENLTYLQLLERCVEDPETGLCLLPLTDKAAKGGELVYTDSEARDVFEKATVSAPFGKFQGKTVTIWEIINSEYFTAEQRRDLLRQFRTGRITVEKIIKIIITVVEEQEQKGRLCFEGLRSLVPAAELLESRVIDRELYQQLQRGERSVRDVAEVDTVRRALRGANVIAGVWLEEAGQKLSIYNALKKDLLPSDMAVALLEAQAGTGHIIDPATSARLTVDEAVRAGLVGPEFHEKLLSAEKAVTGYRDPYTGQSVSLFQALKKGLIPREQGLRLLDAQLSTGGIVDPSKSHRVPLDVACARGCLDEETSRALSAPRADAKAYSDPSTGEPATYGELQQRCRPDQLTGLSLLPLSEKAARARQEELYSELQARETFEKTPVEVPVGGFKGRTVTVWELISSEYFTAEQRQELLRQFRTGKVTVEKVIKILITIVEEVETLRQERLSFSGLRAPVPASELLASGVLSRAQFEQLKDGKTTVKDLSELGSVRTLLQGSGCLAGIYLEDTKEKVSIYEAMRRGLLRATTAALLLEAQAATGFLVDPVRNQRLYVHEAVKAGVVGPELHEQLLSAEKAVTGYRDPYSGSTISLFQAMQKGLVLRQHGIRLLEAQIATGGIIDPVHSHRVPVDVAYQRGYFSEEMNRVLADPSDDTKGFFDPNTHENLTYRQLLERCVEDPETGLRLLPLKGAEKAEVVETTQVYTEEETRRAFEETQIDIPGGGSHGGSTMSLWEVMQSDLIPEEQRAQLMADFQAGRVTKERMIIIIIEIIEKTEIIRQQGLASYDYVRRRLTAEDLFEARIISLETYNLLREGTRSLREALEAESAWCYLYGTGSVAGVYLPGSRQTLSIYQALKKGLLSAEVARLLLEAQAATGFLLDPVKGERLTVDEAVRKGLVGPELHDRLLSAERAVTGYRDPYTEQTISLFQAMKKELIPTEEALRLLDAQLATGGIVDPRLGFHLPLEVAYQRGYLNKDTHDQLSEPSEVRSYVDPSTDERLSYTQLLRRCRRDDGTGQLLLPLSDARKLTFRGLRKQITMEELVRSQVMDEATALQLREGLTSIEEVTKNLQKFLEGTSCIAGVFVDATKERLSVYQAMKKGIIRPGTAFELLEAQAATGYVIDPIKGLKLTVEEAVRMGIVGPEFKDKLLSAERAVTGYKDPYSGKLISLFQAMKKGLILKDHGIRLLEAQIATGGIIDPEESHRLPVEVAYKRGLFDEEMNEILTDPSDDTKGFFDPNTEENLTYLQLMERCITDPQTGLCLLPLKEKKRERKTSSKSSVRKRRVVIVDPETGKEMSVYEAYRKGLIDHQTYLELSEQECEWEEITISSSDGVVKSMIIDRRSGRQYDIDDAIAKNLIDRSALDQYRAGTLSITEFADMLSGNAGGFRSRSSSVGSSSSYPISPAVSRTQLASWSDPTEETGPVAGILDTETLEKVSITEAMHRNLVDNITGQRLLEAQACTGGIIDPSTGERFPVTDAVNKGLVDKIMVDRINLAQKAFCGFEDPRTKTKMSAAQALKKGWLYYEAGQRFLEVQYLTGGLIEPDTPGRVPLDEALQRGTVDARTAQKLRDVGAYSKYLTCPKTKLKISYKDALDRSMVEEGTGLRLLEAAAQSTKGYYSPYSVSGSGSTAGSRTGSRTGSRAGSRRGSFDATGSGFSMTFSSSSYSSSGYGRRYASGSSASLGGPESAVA", "lysine labeling ratio R10:1": "1.47 (active)"},
      {"target": "UniProt P62873 (lysine site: K15)", "lysine labeling ratio R10:1": 3.12},
      {"target": "PPIB (lysine site: K116) (UniProt P23284)", "sequence (P23284 whole entry)": "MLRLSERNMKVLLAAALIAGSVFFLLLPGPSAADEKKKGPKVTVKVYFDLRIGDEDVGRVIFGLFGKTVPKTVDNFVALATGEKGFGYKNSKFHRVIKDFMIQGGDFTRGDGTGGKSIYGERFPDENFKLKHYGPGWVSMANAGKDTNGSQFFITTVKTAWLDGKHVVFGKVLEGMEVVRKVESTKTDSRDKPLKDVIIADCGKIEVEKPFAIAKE", "lysine labeling ratio R10:1": 6.61},
      {"target": "A2M (lysine site: K116) (UniProt P01023)", "lysine labeling ratio R10:1": "0.757 (active)"},
      {"target": "UniProt Q9Y5I4 (lysine site: K686)", "lysine labeling ratio R10:1": 5.99},
      {"target": "CD55 (lysine site: K161) (UniProt P08174)", "lysine labeling ratio R10:1": "0.828 (active)"},
      {"target": "ITGAV (lysine site: K718) (UniProt P06756)", "lysine labeling ratio R10:1": 2.95},
      {"target": "UniProt O60245 (lysine site: K223)", "lysine labeling ratio R10:1": 5.15},
      {"target": "PTBP1 (lysine site: K428) (UniProt P26599)", "lysine labeling ratio R10:1": 3.97},
      {"target": "EEF2 (lysine site: K445) (UniProt P13639)", "lysine labeling ratio R10:1": 2.7},
      {"target": "ITGB5 (lysine site: K163) (UniProt P18084)", "lysine labeling ratio R10:1": 2.53},
      {"target": "IGSF3 (lysine site: K888) (UniProt O75054)", "lysine labeling ratio R10:1": 4.12},
      {"target": "SPTAN1 (lysine site: K2187) (UniProt Q13813)", "lysine labeling ratio R10:1": 5.14},
      {"target": "TFRC (lysine site: K205) (UniProt P02786)", "lysine labeling ratio R10:1": 2.81},
      {"target": "IQGAP1 (lysine site: K1128) (UniProt P46940)", "lysine labeling ratio R10:1": 2.31},
      {"target": "PFN1 (lysine site: K127) (UniProt P07737)", "sequence (P07737 whole entry)": "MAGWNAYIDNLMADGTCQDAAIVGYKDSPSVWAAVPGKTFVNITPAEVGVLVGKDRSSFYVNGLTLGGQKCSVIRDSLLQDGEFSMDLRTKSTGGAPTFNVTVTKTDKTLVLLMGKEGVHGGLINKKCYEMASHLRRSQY", "lysine labeling ratio R10:1": 2.19},
      {"target": "RAB13 (lysine site: K58) (UniProt P51153)", "lysine labeling ratio R10:1": 13.2},
      {"target": "DDX23 (lysine site: K196) (UniProt Q9BUQ8)", "lysine labeling ratio R10:1": "1.64 (active)"},
      {"target": "CCT4 (lysine site: K29) (UniProt P50991)", "lysine labeling ratio R10:1": "1.71 (active)"},
      {"target": "VASN (lysine site: K133) (UniProt Q6EMK4)", "lysine labeling ratio R10:1": 4.74},
      {"target": "FRAS1 (lysine site: K2396) (UniProt Q86XX4)", "lysine labeling ratio R10:1": "1.59 (active)"},
      {"target": "ITGA1 (lysine site: K563) (UniProt P56199)", "lysine labeling ratio R10:1": 5.65},
      {"target": "SPTAN1 (lysine site: K1274) (UniProt Q13813)", "lysine labeling ratio R10:1": 3.51},
      {"target": "MYH9 (lysine site: K1392) (UniProt P35579)", "lysine labeling ratio R10:1": "1.15 (active)"},
      {"target": "CCT4 (lysine site: K395) (UniProt P50991)", "lysine labeling ratio R10:1": 3.34},
      {"target": "F2 (lysine site: K384) (UniProt P00734)", "lysine labeling ratio R10:1": 4.42},
      {"target": "ROBO1 (lysine site: K237) (UniProt Q9Y6N7)", "lysine labeling ratio R10:1": 3.22},
      {"target": "JUP (lysine site: K656) (UniProt P14923)", "lysine labeling ratio R10:1": "0.972 (active)"},
      {"target": "PTPRJ (lysine site: K202) (UniProt Q12913)", "lysine labeling ratio R10:1": 2.9},
      {"target": "UniProt Q15149 (lysine site: K1774)", "lysine labeling ratio R10:1": 8.57},
      {"target": "MYH9 (lysine site: K656) (UniProt P35579)", "lysine labeling ratio R10:1": 2.88},
      {"target": "HNRNPU (lysine site: K31) (UniProt Q00839)", "lysine labeling ratio R10:1": "1.72 (active)"},
      {"target": "SCARB1 (lysine site: K288) (UniProt Q8WTV0)", "lysine labeling ratio R10:1": "0.704 (active)"},
      {"target": "LMO7 (lysine site: K1496) (UniProt Q8WWI1)", "lysine labeling ratio R10:1": 2.11},
      {"target": "UniProt Q99623 (lysine site: K218)", "lysine labeling ratio R10:1": 2.79},
      {"target": "PPIA (lysine site: K31) (UniProt P62937)", "lysine labeling ratio R10:1": 3.16},
      {"target": "UniProt P05787 (lysine site: K130)", "lysine labeling ratio R10:1": 9.55},
      {"target": "UniProt Q15149 (lysine site: K4480)", "lysine labeling ratio R10:1": "1.74 (active)"}
    ]}
  ]
}
